{"source": "PubChem BioAssay (EPA / NIEHS)", "key": {"[1]": {"assay": "ACEA_ER_80hr: ACEA Biosciences xCELLigence Real-Time Cell Analysis on Estrogen Receptor Agonism for Proliferation (AID 2282667; active means hit-call score of the fitted dose curve at least 0.9, where 1 is the maximum)", "details": "T47D proliferation, impedance (xCELLigence), 80 h", "method_in_brief": "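Impedance readout (RT-CES) of T47D proliferation at 80 h post-dose; gain of signal vs DMSO baseline. Compounds: 8 conc, 1:4 serial, top 100 uM final, ≤0.5% DMSO; biological duplicate.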"}, "[2]": {"assay": "ATG_CRE_CIS: Attagene CIS-FACTORIAL HepG2 Assay for human cAMP Responsive Element (CRE) binding protein 3 (AID 2282926)", "details": "HepG2 CRE cis-reporter, Attagene multiplexed mRNA; actives raise or lower the signal", "method_in_brief": "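Readout: fluorescently labelled reporter transcripts resolved by capillary electrophoresis after RT-PCR, taken 24 h post-dosing in transfected HepG2. Endogenous transcription factor activity drives each cis-element reporter; gain or loss of signal fitted relative to DMSO control.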"}, "[3]": {"assay": "ATG_CMV_CIS: Attagene CIS-FACTORIAL HepG2 Assay for human CMV (Internal Marker) (AID 2282928);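 further: endpoint acts as a background internal control marker rather than a target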", "details": "HepG2 CMV promoter reporter, transcription factor profiling; actives raise or lower the signal", "method_in_brief": "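Reporter transcripts from transfected HepG2 cells are isolated after 24 h of chemical dosing, reverse-transcribed and amplified. Fragments labeled with 6-FAM are cut with HpaI and quantified by capillary electrophoresis; DMSO defines baseline.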"}, "[4]": {"assay": "ATG_DR4_LXR_CIS: Attagene CIS-FACTORIAL HepG2 Assay for human Liver X Receptor (LXR), DR4 submotif (AID 2282929)", "details": "HepG2 Attagene DR4 cis-reporter, mRNA transcription; actives raise or lower the signal", "method_in_brief": "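DR4 cis-reporter in HepG2, 24 h exposure. Detection: RT-PCR, 6-FAM labelling, CE fragment analysis. Endpoint fitted bidirectionally, DMSO = baseline.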"}, "[5]": {"assay": "ATG_AP_2_CIS: Attagene CIS-FACTORIAL HepG2 Assay for human Activator Protein 2 (AP-2) (AID 2282932)", "details": "HepG2 AP-2 cis-reporter, Attagene transcription factor profiling; actives raise or lower the signal", "method_in_brief": "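Cells (HepG2) transfected with promoter-driven reporter constructs, treated 24 h. Total RNA reverse-transcribed, reporter cDNA PCR-amplified, FAM-labelled by primer extension, digested, resolved by capillary electrophoresis. Activity fitted both directions versus DMSO.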"}, "[6]": {"assay": "ATG_BRE_CIS: Attagene CIS-FACTORIAL HepG2 Assay for human Bone Morphogenetic Protein (BMP) Response Element (BRE) (AID 2282933)", "details": "HepG2 BMP response element reporter, Attagene transcription factor profiling; actives raise or lower the signal", "method_in_brief": "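Fluorescence-labelled reporter cDNA fragments, separated by capillary electrophoresis, gave the signal for this component of a 52-readout multiplex. HepG2 cells were transfected, exposed to chemicals for 24 h, and compared with DMSO using bidirectional fitting.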"}, "[7]": {"molecular_target": "Retinoic acid receptor alpha (Homo sapiens) (UniProt P10276)", "sequence (P10276 whole entry, looked up)": "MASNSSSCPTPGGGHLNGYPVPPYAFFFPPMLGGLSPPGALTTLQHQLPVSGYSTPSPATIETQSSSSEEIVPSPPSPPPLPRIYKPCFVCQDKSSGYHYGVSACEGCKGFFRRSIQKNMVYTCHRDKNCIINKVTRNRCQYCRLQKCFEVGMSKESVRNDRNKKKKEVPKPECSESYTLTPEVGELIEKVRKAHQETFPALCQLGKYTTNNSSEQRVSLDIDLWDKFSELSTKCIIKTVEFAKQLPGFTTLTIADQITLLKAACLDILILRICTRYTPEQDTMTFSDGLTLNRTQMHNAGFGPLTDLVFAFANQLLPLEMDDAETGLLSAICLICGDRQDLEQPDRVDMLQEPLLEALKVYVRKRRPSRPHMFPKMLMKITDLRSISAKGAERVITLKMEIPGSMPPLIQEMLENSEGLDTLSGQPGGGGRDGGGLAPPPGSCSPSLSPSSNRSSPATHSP", "assay": "ATG_DR5_RAR_CIS: Attagene CIS-FACTORIAL HepG2 Assay for human Retinoic Acid Receptor Alpha (RARE), DR5 submotif (AID 2282934);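 on AC50: reporter responds to endogenous RAR alpha beta and gamma in HepG2 not RARA alone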", "details": "HepG2 Attagene cis-factorial RARE DR5 reporter, mRNA; actives raise or lower the signal", "method_in_brief": "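Endpoint fitted in both directions relative to DMSO as negative control. It reflects DR5 cis-element reporter mRNA induction in transiently transfected HepG2 cells, measured 24 h after dosing through RT-PCR and fluorescent capillary electrophoresis.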"}, "[8]": {"molecular_target": "Transcription factor E2F1 (Homo sapiens) (UniProt Q01094)", "sequence (Q01094 whole entry, looked up)": "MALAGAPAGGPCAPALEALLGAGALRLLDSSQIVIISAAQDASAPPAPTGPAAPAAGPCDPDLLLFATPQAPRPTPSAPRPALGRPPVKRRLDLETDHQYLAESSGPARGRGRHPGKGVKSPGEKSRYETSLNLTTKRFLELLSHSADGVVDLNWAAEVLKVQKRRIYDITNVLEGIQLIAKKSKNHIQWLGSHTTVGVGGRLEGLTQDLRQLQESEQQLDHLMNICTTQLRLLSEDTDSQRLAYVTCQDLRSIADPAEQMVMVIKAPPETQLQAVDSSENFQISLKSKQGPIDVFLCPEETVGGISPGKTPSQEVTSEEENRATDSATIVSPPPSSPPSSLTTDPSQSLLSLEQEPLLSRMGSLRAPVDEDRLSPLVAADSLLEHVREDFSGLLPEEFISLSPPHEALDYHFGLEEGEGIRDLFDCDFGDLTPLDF", "assay": "ATG_E2F_CIS: Attagene CIS-FACTORIAL HepG2 Assay for human E2F Transcription Factor 1 (AID 2282935)", "details": "HepG2 Attagene cis-reporter, E2F reporter RNA transcripts; actives raise or lower the signal", "method_in_brief": "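First, HepG2 cells were transfected with reporter transcription units. Next, they were dosed for 24 h. Then RNA was isolated, converted to cDNA, PCR-amplified, FAM-labeled, HpaI-digested and analyzed by capillary electrophoresis.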"}, "[9]": {"assay": "ATG_E_Box_CIS: Attagene CIS-FACTORIAL HepG2 Assay for human Enhancer Box (E-box) (AID 2282936)", "details": "HepG2 E-box cis-reporter transcription, actives raise or lower the signal", "method_in_brief": "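Endogenous transcription factor activity was sensed in human HepG2 liver cells through transfected cis-promoter reporter units. After 24 h of dosing, total RNA was reverse-transcribed and reporter cDNA resolved by capillary electrophoresis.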"}, "[10]": {"assay": "ATG_M_61_CIS: Attagene CIS-FACTORIAL HepG2 Assay for M61 Transcription Factor (Internal Marker) (AID 2282937)", "details": "HepG2 Attagene CIS-FACTORIAL M61 internal marker reporter; actives raise or lower the signal", "method_in_brief": "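Background-control endpoint: HepG2 cells with cis-regulated reporter constructs, 24 h exposure, reporter mRNA detected via fluorescent primer extension and capillary electrophoresis; values from bidirectional fitting with DMSO baseline.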"}, "[11]": {"assay": "ATG_EGR_CIS: Attagene CIS-FACTORIAL HepG2 Assay for human Early Growth Response 1 (EGR1) (AID 2282938)", "details": "HepG2 Attagene CIS-FACTORIAL EGR reporter mRNA; actives raise or lower the signal", "method_in_brief": "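Endpoint derived by bidirectional fitting versus DMSO vehicle. Method: cis-promoter reporter units transfected into HepG2, 24 h dosing, RNA isolation, RT-PCR with 6-FAM primer extension and HpaI digestion, then capillary electrophoresis fluorescence detection.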"}, "[12]": {"assay": "ATG_M_19_CIS: Attagene CIS-FACTORIAL HepG2 Assay for M19 Transcription Factor (Internal Marker) (AID 2282939)", "details": "HepG2 Attagene CIS-FACTORIAL M19 internal marker reporter; actives raise or lower the signal", "method_in_brief": "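HepG2, MRTU transient transfection, 24 h dosing. Total RNA → RT-PCR → 6-FAM primer extension → HpaI digest → CE fluorescence. Bidirectional curve fit, DMSO negative control.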"}, "[13]": {"assay": "ATG_ERE_CIS: Attagene CIS-FACTORIAL HepG2 Assay for Estrogen Response Element (ERE) (AID 2282940)", "details": "HepG2 ERE cis-reporter, Attagene RNA transcript; actives raise or lower the signal", "method_in_brief": "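After a 24 h chemical treatment, RNA from reporter-transfected HepG2 cells is reverse-transcribed, PCR-amplified and fluorescently labelled. Fragments separated by capillary electrophoresis give reporter signal; DMSO serves as negative control.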"}, "[14]": {"assay": "ATG_Ets_CIS: Attagene CIS-FACTORIAL HepG2 Assay for human Erythroblast Transformation Specific (ETS) (AID 2282941)", "details": "HepG2 ETS cis-reporter transcription, actives raise or lower the signal", "method_in_brief": "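Bidirectional fit versus DMSO of reporter mRNA signal, detected by RT-PCR and capillary electrophoresis in HepG2 cells transiently transfected with cis-element reporters and dosed 24 h.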"}, "[15]": {"molecular_target": "Hepatocyte nuclear factor 3-beta (Homo sapiens) (UniProt Q9Y261)", "sequence (Q9Y261 whole entry, looked up)": "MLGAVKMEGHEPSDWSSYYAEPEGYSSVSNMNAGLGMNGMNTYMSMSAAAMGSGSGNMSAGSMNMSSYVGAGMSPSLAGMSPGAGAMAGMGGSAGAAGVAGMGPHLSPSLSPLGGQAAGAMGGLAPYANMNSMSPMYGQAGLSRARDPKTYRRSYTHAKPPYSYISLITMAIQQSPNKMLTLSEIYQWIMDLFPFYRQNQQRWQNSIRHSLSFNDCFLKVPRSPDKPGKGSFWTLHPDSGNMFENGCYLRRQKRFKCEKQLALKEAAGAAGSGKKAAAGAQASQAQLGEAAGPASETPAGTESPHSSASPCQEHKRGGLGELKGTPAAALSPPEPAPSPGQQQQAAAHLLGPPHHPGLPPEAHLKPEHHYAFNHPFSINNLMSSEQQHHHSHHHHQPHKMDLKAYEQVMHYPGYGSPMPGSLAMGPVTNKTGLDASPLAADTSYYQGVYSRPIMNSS", "assay": "ATG_FoxA2_CIS: Attagene CIS-FACTORIAL HepG2 Assay for human Forkhead box A2 (FOXA2) (AID 2282942)", "details": "HepG2 cis-reporter transcription factor activity, 24 h; actives raise or lower the signal", "method_in_brief": "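Measured: reporter mRNA induction or loss in HepG2 transiently carrying multiple cis-regulated reporter units, 24 h after dosing. Quantified by RT-PCR plus capillary electrophoresis, normalised to DMSO.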"}, "[16]": {"assay": "ATG_FoxO_CIS: Attagene CIS-FACTORIAL HepG2 Assay for human Forkhead box O (FoxO) (AID 2282943)", "details": "HepG2 Attagene cis-reporter, FoxO element, mRNA; actives raise or lower the signal", "method_in_brief": "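Values reflect reporter mRNA induction or loss in HepG2 cells 24 h post-dosing, fitted bidirectionally with DMSO as negative control and baseline. Detection used RT-PCR and fluorescence capillary electrophoresis.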"}, "[17]": {"assay": "ATG_GATA_CIS: Attagene CIS-FACTORIAL HepG2 Assay for human GATA Binding Protein (AID 2282944)", "details": "HepG2 GATA cis-element reporter, Attagene multiplex mRNA; actives raise or lower the signal", "method_in_brief": "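Cells: HepG2, transiently transfected with cis-regulated reporter transcription units. Exposure: 24 h. Detection: RT-PCR plus capillary electrophoresis of FAM-labeled fragments. Analysis: bidirectional, DMSO as baseline.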"}, "[18]": {"molecular_target": "CCAAT/enhancer-binding protein beta (Homo sapiens) (UniProt P17676)", "sequence (P17676 whole entry, looked up)": "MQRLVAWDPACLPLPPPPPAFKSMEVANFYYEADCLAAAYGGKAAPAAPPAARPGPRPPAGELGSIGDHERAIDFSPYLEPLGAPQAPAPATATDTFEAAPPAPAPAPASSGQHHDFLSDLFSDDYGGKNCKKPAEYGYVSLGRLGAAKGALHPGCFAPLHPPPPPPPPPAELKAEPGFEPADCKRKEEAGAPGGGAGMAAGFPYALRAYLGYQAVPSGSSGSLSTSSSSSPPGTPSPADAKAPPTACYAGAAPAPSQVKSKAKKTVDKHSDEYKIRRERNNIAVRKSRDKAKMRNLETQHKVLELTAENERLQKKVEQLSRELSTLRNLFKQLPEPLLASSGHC", "assay": "ATG_C_EBP_CIS: Attagene CIS-FACTORIAL HepG2 Assay for human CCAAT/Enhancer Binding Protein (C/EBP) beta (AID 2282927)", "details": "HepG2 Attagene cis-factorial transcription factor reporter; actives raise or lower the signal", "method_in_brief": "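Following a 24 h incubation with test chemical, transfected HepG2 cells yielded RNA whose reporter transcripts were quantified by RT-PCR and fluorescent capillary electrophoresis, with DMSO serving as baseline for bidirectional fitting.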"}, "[19]": {"molecular_target": "Aryl hydrocarbon receptor (Homo sapiens) (UniProt P35869)", "sequence (P35869 whole entry, looked up)": "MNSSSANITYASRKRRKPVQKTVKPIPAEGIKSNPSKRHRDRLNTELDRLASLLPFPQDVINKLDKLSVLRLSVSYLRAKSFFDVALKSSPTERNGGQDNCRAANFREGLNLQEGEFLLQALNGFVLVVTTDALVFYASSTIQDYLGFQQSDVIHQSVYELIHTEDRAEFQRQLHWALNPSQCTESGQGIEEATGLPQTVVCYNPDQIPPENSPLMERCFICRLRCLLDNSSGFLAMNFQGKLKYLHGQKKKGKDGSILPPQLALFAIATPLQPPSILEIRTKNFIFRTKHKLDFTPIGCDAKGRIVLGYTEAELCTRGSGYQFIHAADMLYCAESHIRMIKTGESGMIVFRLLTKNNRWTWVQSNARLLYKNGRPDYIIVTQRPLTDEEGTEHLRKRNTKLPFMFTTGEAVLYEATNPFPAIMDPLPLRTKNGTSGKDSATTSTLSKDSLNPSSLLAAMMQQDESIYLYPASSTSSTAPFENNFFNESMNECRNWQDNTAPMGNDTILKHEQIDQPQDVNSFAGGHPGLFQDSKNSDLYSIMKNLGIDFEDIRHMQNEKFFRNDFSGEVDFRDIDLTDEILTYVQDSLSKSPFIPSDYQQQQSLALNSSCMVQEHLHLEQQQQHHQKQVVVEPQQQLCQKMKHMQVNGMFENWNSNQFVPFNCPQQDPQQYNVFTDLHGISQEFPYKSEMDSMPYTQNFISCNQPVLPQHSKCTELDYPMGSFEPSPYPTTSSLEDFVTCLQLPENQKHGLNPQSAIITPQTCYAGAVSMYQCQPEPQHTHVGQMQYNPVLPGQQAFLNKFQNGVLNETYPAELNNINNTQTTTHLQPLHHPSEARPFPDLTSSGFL", "assay": "ATG_Ahr_CIS: Attagene CIS-FACTORIAL HepG2 Assay for human Aryl Hydrocarbon Receptor (Ahr) (AID 2282930)", "details": "HepG2 AhR cis-factorial reporter transcription; actives raise or lower the signal", "method_in_brief": "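Values derive from bidirectional fitting against DMSO negative control. Underlying signal: cis-element reporter mRNA in transiently transfected HepG2, harvested 24 h post-dose and measured by RT-PCR plus capillary electrophoresis.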"}, "[20]": {"assay": "ATG_AP_1_CIS: Attagene CIS-FACTORIAL HepG2 Assay for human Activator Protein 1 (AP-1) (AID 2282931)", "details": "HepG2 Attagene cis-factorial AP-1 reporter mRNA; actives raise or lower the signal", "method_in_brief": "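Cis-regulated reporter units transiently expressed in HepG2 report endogenous transcription-factor activity. Signal: reporter mRNA at 24 h, via RT-PCR and fluorescent capillary electrophoresis. Endpoint derived by bidirectional fitting, DMSO as negative control.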"}}, "note": "Records with an inconclusive call do not appear. Calls of active or inactive are those of the source. How the source made its calls, unless noted: active means hit-call score of the fitted dose curve at least 0.9, where 1 is the maximum; inactive means score below 0.9.", "data": [{"smiles": "CCCCCCCOC(=O)c1ccc(O)cc1", "values": [{"measurement": "AC50", "setting": "[1]", "value": "0.496 µM (active)"}, {"measurement": "outcome", "setting": "[2]", "value": "inactive"}, {"measurement": "outcome", "setting": "[3]", "value": "inactive"}, {"measurement": "AC50", "setting": "[4]", "value": "24.3 µM (active)"}, {"measurement": "outcome", "setting": "[5]", "value": "inactive"}, {"measurement": "outcome", "setting": "[6]", "value": "inactive"}, {"measurement": "AC50", "setting": "[7]", "value": "53.1 µM (active)"}, {"measurement": "outcome", "setting": "[8]", "value": "inactive"}, {"measurement": "AC50", "setting": "[9]", "value": "54.3 µM (active)"}, {"measurement": "outcome", "setting": "[10]", "value": "inactive"}, {"measurement": "outcome", "setting": "[11]", "value": "inactive"}, {"measurement": "outcome", "setting": "[12]", "value": "inactive"}, {"measurement": "AC50", "setting": "[13]", "value": "19.3 µM (active)"}, {"measurement": "outcome", "setting": "[14]", "value": "inactive"}, {"measurement": "outcome", "setting": "[15]", "value": "inactive"}, {"measurement": "outcome", "setting": "[16]", "value": "inactive"}, {"measurement": "outcome", "setting": "[17]", "value": "inactive"}]}, {"smiles": "CC(=O)OCCc1ccccc1", "values": [{"measurement": "outcome", "setting": "[1]", "value": "inactive"}, {"measurement": "outcome", "setting": "[18]", "value": "inactive"}, {"measurement": "outcome", "setting": "[3]", "value": "inactive"}, {"measurement": "outcome", "setting": "[4]", "value": "inactive"}, {"measurement": "outcome", "setting": "[19]", "value": "inactive"}, {"measurement": "outcome", "setting": "[20]", "value": "inactive"}, {"measurement": "outcome", "setting": "[5]", "value": "inactive"}, {"measurement": "outcome", "setting": "[6]", "value": "inactive"}, {"measurement": "outcome", "setting": "[7]", "value": "inactive"}, {"measurement": "outcome", "setting": "[8]", "value": "inactive"}, {"measurement": "outcome", "setting": "[9]", "value": "inactive"}, {"measurement": "outcome", "setting": "[10]", "value": "inactive"}, {"measurement": "outcome", "setting": "[11]", "value": "inactive"}, {"measurement": "outcome", "setting": "[12]", "value": "inactive"}, {"measurement": "outcome", "setting": "[13]", "value": "inactive"}, {"measurement": "outcome", "setting": "[14]", "value": "inactive"}, {"measurement": "outcome", "setting": "[15]", "value": "inactive"}, {"measurement": "outcome", "setting": "[16]", "value": "inactive"}, {"measurement": "outcome", "setting": "[17]", "value": "inactive"}]}, {"smiles": "CCCCCCCCCCCCCC(=O)OC(C)C", "values": [{"measurement": "outcome", "setting": "[1]", "value": "inactive"}, {"measurement": "outcome", "setting": "[2]", "value": "inactive"}, {"measurement": "outcome", "setting": "[3]", "value": "inactive"}, {"measurement": "outcome", "setting": "[20]", "value": "inactive"}, {"measurement": "outcome", "setting": "[5]", "value": "inactive"}, {"measurement": "outcome", "setting": "[6]", "value": "inactive"}, {"measurement": "outcome", "setting": "[7]", "value": "inactive"}, {"measurement": "outcome", "setting": "[8]", "value": "inactive"}, {"measurement": "outcome", "setting": "[9]", "value": "inactive"}, {"measurement": "outcome", "setting": "[11]", "value": "inactive"}, {"measurement": "outcome", "setting": "[12]", "value": "inactive"}, {"measurement": "outcome", "setting": "[13]", "value": "inactive"}, {"measurement": "outcome", "setting": "[15]", "value": "inactive"}, {"measurement": "outcome", "setting": "[16]", "value": "inactive"}, {"measurement": "outcome", "setting": "[17]", "value": "inactive"}]}]}
